{"source": "PubChem BioAssay", "note": "Unmarked numbers belong to inactive results. Calls of active or inactive are those of the source. No stated cut-off is given here; in the data, active means inhibition above about 36%; inactive means the rest.", "data": [{"tested_on": "transactivating tegument protein VP16 (Human herpesvirus 1)", "assay": "VP16 transactivation reporter inhibitors, counter-screen for SRC2 inhibitor project, cell-based, luminescence, single concentration (AID 652007)", "settings": "cell-based VP16 transactivation luciferase reporter, at 8.9 µM, stronger effect = higher value", "values": [{"smiles": "CCCCn1c(CCl)nc2cc(S(=O)(=O)N3CCOCC3)ccc21", "inhibition": "22%"}, {"smiles": "CCN(CC)S(=O)(=O)c1cccc(C(=O)N/N=C(\\C)c2ccc(O)cc2O)c1", "inhibition": "2.49%"}, {"smiles": "C=C(C(=O)c1ccccc1)C(C)C(=C)C(=O)c1ccccc1", "inhibition": "53.9% (active)"}, {"smiles": "CC(=O)CSc1ccc(-c2nc3cc(C)c(C)cc3[nH]2)cn1", "inhibition": "10.4%"}, {"smiles": "CC(=O)OCCN1c2ccccc2Sc2cnccc21", "inhibition": "-4.99%"}, {"smiles": "O=C(NCCCn1ccnc1)c1ccc(N2CCCCCC2)c([N+](=O)[O-])c1", "inhibition": "26.9%"}, {"smiles": "Cc1cc(Sc2nnc(N)s2)c2ccccc2n1", "inhibition": "11.7%"}, {"smiles": "COCC1CCN(C(=O)c2cc(COc3cccc4cnccc34)on2)CC1", "inhibition": "3.58%"}, {"smiles": "COc1cc(/C=C/C(=O)c2ccc3c(c2)OCCO3)cc(Br)c1OCC(=O)N(C)C", "inhibition": "30.9%"}, {"smiles": "CC(C)(C)C(=O)Nc1ccc(-c2cc3cc(Cl)ccc3o2)cc1", "inhibition": "-83.9%"}, {"smiles": "COc1cc(/C=C/C(=O)c2ccc(F)cc2)cc(OC)c1OC", "inhibition": "21.9%"}, {"smiles": "Cc1ccc(C(=O)NNC(=O)CCCN2C(=O)/C(=C/c3ccccc3Cl)SC2=S)cc1", "inhibition": "53.4% (active)"}, {"smiles": "COc1ccc(-c2csc3ncnc(NCCN4CCOCC4)c23)cc1", "inhibition": "0.34%"}, {"smiles": "Cc1cccc(C)c1NS(=O)(=O)c1ccc(-c2cnc(C3CC3)o2)cc1", "inhibition": "2.97%"}, {"smiles": "CCN(CC)S(=O)(=O)c1ccc(N/N=C/c2cc(OC)ccc2O)nc1", "inhibition": "-11%"}, {"smiles": "COc1ccc(N(C(=O)CCl)C(C(=O)NCCc2ccccc2)c2cccs2)cc1Cl", "note": "(stereo not given)", "inhibition": "29.9%"}, {"smiles": "CCN(CC)c1ccc(-n2c(C)c(C(C)=O)c(C(C)=O)c2C)cc1", "inhibition": "-2.52%"}, {"smiles": "Cc1nc([N+](=O)[O-])c(Sc2nc3ccccc3n2C)n1Cc1ccccc1", "inhibition": "31.9%"}, {"smiles": "COC(=O)c1c(C)n(-c2ccc(OC)cc2)c2ccc(O)cc12", "inhibition": "-4.83%"}, {"smiles": "CCCCN(CC)Cc1ccc(CNC(=S)Nc2ccc(C)cc2Cl)o1", "inhibition": "12.7%"}, {"smiles": "Cc1ccc(-n2nc3c(=O)n(C(C)C(=O)NCCC4=CCCCC4)nc(C)c3c2C)cc1", "note": "(stereo not given)", "inhibition": "3.1%"}, {"smiles": "CCOc1ccc(C(=O)C(CCC(CN(C)C)C(=O)c2ccc(OCC)cc2)CN(C)C)cc1", "note": "(stereo not given)", "inhibition": "42.6% (active)"}, {"smiles": "Cc1ccc(NC(=O)c2ccccc2NS(=O)(=O)c2ccc(F)cc2)cc1S(=O)(=O)N1CCCCC1", "inhibition": "10.3%"}, {"smiles": "O=C(N[C@@H](Cc1ccccc1)C(=O)CCl)OCc1ccccc1", "inhibition": "64.2% (active)"}, {"smiles": "CCc1ccc(-c2nc(CS(=O)CC(=O)NCc3ccco3)c(C)o2)cc1", "note": "(stereo not given)", "inhibition": "3.28%"}, {"smiles": "CCC(=O)c1ccc(O)c(CC=C(C)C)c1", "inhibition": "-16.9%"}, {"smiles": "O=C(c1ccc(S(=O)(=O)c2ccc(F)cc2)c([N+](=O)[O-])c1)N1CCCCCC1", "inhibition": "15.7%"}, {"smiles": "O=C(OCc1ccccc1)c1ccc(NCc2cc(O)ccc2O)cc1", "inhibition": "94.5% (active)"}, {"smiles": "O=C(O)CCn1c(O)c(C=C2N=c3ccccc3=N2)sc1=S", "inhibition": "34.1%"}, {"smiles": "CC1CCN(c2ccc(-c3cccs3)nn2)CC1", "inhibition": "34.7%"}, {"smiles": "CCOc1cc(/C=C2\\COc3ccccc3C2=O)ccc1OCC(=O)N(C)C", "inhibition": "32.2%"}, {"smiles": "O=C(NC(CSCc1ccccc1)C(=O)N/N=C/c1ccc(O)cc1O)c1ccc([N+](=O)[O-])cc1", "note": "(stereo not given)", "inhibition": "-26.8%"}, {"smiles": "Cc1cccc(CN2CCN(C(=O)CCl)CC2)c1", "inhibition": "38% (active)"}, {"smiles": "COc1ccc(COC(=O)C2=C(C)NC(=O)NC2c2ccc(OC)cc2)cc1", "note": "(stereo not given)", "inhibition": "12%"}, {"smiles": "O=C(O)c1ccc(N/N=C/c2ccc3c(c2)OCO3)cc1", "inhibition": "-0.58%"}, {"smiles": "Nc1ccc(-c2nc3ccc(C(=O)O)cc3s2)cc1", "inhibition": "40.2% (active)"}, {"smiles": "Cc1ccc(-n2c(C)cc(C(=O)COc3cccnc3[N+](=O)[O-])c2C)cc1", "inhibition": "-23%"}, {"smiles": "O=S(=O)(/C(=C/c1ccc(C(F)(F)F)cc1)c1nc2ccccc2[nH]1)c1ccccc1", "inhibition": "71.8% (active)"}, {"smiles": "CC(C)C(=O)NC(c1ccco1)c1ccc2cccnc2c1O", "note": "(stereo not given)", "inhibition": "-13.3%"}, {"smiles": "Cc1ccc2nc(NC(=O)CSCC(=O)OCC(=O)c3ccc(Br)cc3)sc2c1", "inhibition": "77.8% (active)"}]}]}
